From PubChem BioAssay AID1063 (University of Pittsburgh Molecular Library Screening Center, 2008)
Screen size: about 200,000 compounds; about 18,000 (9%) were called active. What follows is part of a selection rich in actives, with near analogues and random picks from the rest. Unmarked numbers belong to inactive results. Rule as the data show it: active = inhibition above about 50%; inactive = the rest.

Assay: antileishmanial activity against promastigotes – primary screen (AID 1063);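 also: promastigotes grown with compound for 44 hours at 28 °C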
Conditions: Leishmania major promastigotes, resazurin fluorescence viability; at 10 µM; stronger effect = higher value

SMILES | inhibition
COCCn1c(=O)[nH]c(=O)c2cc(C(=O)c3cc(OC)ccc3O)cnc21 | 0.78%
CCC(=O)NC(=Nc1nc2ccccc2s1)NC(=O)CC | 8.31%
CC(C)N(C)C(=O)CCc1nnc(CCc2c[nH]c3ccccc23)o1 | -3.38%
NS(=O)(=O)c1cccc(NC(=O)CN2CCCc3ccccc32)c1 | -1.56%
COc1cccc(NC(=O)CC(c2ccc(OC(C)C)cc2)c2ccccc2OC)c1 (configuration not stated) | -2.29%
CN1CCN(S(=O)(=O)c2cccc(C(=O)N3CCc4ccccc43)c2)CC1 | 7%
CCn1cc(CN2CCCC(CNS(=O)(=O)Cc3ccccc3)C2)cn1 (configuration not stated) | 50.3% (active)
Cc1cc(C)n2nc(C(=O)N(C)C(c3ccccc3)c3ccccc3)nc2n1 | 0.1%
O=C(c1ccccc1-c1ccccc1)N1CCOCC1 | 1.25%
Cc1c(C(=O)Nc2cccc(-c3nnc4n3CCCCC4)c2)oc2ccccc12 | 27.1%
Cn1c(SCC(=O)Nc2ccc(Br)cc2F)nnc1-c1ccco1 | -5.27%
CCC(C)NC(=O)c1nn(C)c(=O)c2ccccc12 (configuration not stated) | 0.91%
NC(=O)c1ccc(CN2CCC(Cc3ccccc3)CC2)cc1 | 86.9% (active)
COc1ccccc1N1CCN(C(=O)c2ccc(Cl)c(S(=O)(=O)N3CCCC3)c2)CC1 | 1.35%
O=C(CCN1CCCCC1)N=Nc1c(O)[nH]c2ccccc12 | 11.4%
O=C(/C=C/c1ccc(F)cc1)Nc1cccc(S(=O)(=O)Nc2cccc(C(F)(F)F)c2)c1 | 50.4% (active)
CCOc1ccc(NC(=S)NC(=O)/C=C/c2ccc(OC)cc2)c([N+](=O)[O-])c1 | -5.29%
COc1ccc(N2C(=O)CC(Nc3ccc(F)cc3)C2=O)c([N+](=O)[O-])c1 (configuration not stated) | -0.61%
CCN1C(=O)C(CC(=O)Nc2cc(C)ccc2C)SC1=Nc1ccc(S(N)(=O)=O)cc1 (configuration not stated) | 10.5%
NS(=O)(=O)c1cccc(NC(=O)CSc2nc3ccccc3n2-c2ccccc2)c1 | 9.64%
Cc1ccc(-n2c(=O)c(C#N)cc3c(=O)n4ccccc4nc32)cc1C | 2.63%
C=CCn1c(CCNC(=O)c2ccccc2F)nnc1SCC(=O)Nc1ccc(OC)cc1 | 3.89%
N#CC1=C(N)Oc2[nH]c(=S)[nH]c(=O)c2C12C(=O)Nc1ccccc12 (configuration not stated) | -9.87%
CCc1cccc(CC)c1NC(=S)NCc1ccc2[nH]c(C)cc2c1 | 94.4% (active)
CC(C)(C)n1ncc2c(=O)n(Cc3ccc(Cl)cc3)cnc21 | 0.21%

SMILES | inhibition
Cn1cnnc1Sc1ccc(S(C)(=O)=O)cc1[N+](=O)[O-] | -6.44%
CCC(O)CNc1nc(-n2nc(C)cc2C)nc2sc3c(c12)CC(C)(C)OC3 (configuration not stated) | 9.97%
COc1ccc(CC(=O)Nc2ccc(C(=O)NC(C)(C)C)cc2)cc1 | -5.15%
Cc1cccc(-n2cc(CN3CCN(C(=O)c4ncn[nH]4)CC3)c(-c3cccc(F)c3)n2)c1 | 89.9% (active)
C=CCc1ccc(OCC(O)CN2CCN(Cc3ccccc3)CC2)c(OC)c1 (configuration not stated) | 87.8% (active)
O=C(COC(=O)c1c2c(nc3ccccc13)/C(=C\c1cccs1)CCC2)Nc1ccccc1Cl | 27.8%
COc1ccc(CN(Cc2ccco2)S(=O)(=O)c2ccc(S(=O)(=O)N3CCCC3)cc2)cc1 | -4.09%
O=C1/C(=C/c2ccc3c(c2)OCO3)CCC/C1=C\c1ccc2c(c1)OCO2 | 39.8%
CCN(CC)CCCSc1nc2ccccc2s1 | 70.2% (active)
Cc1nc2nc[nH]n2c(=O)c1C/C=C/c1ccccc1 | -0.45%
COc1ccc(C(=O)Oc2cc(/C=N/NS(=O)(=O)c3ccc(C)cc3)ccc2OC)cc1 | 0.27%
CC(C)(C)c1ccc(/C=C/C(=O)NC2CCS(=O)(=O)C2)cc1 (configuration not stated) | 0.12%
Fc1ccccc1C(c1nnnn1Cc1ccc2c(c1)OCO2)N1CCN(Cc2ccccc2)CC1 (configuration not stated) | 26.7%
CC(C)NC(=O)C(=O)NCCN1CCN(S(=O)(=O)c2ccc(Cl)cc2)CC1 | -8.08%
COc1ccc(NC(=O)C(C)SCc2ccccc2)cc1 (configuration not stated) | -8.12%
COc1ccc(OC)c(S(=O)(=O)NCCC(C)C)c1 | -7.99%
O=C(CN1CCN(C2CCCCC2)CC1)Nc1ccccc1N1CCCCC1 | 10.2%
CCOc1ccc2nc(NCCNC(=O)C(C)(C)C)c(C)cc2c1 | 5.84%
O=C(CCN1C(=O)C2C3C=CC(C3)C2C1=O)Nc1ccccc1F (configuration not stated) | -3.49%
Cc1cc(=O)oc(C)c1C(=O)NCCN(C)Cc1ccccc1 | 9.38%
CCOc1cc(NC(=O)CCl)c(OCC)cc1NC(C)=O | 5.77%
O=C(Nc1ccc2c(c1)C(=O)OC2)Nc1cccc2ccccc12 | -3.46%
O=C(NCCOc1ccccc1F)Nc1ccc(Br)cc1 | 1.12%
c1ccc(-c2nnc(N3CCOCC3)c3ccccc23)cc1 | 14%
Cc1ccc(CCCOC(=O)C[N+]2(C)CCCCC2)cc1 | -3.49%

SMILES | inhibition
COc1ccc(C(CCN(Cc2ccc(OC)c(OC)c2)C(=O)CCl)c2ccccc2)cc1 (configuration not stated) | 100% (active)
CC(=O)c1cc(C#N)c(N2CCCCC2)nc1C | -3.09%
Cc1ccc(NC(=O)c2oc(=O)c3ccccc3c2-c2ccccc2)c(C)c1 | 55.8% (active)
NC(=O)C[n+]1cccc(C(N)=O)c1 | -3%
Cn1c(=O)c2c(ncn2CC(COCc2ccccc2Cl)OCc2ccccc2Cl)n(C)c1=O (configuration not stated) | 96.2% (active)
CCn1c(CSc2nc(C)cc(C)n2)nnc1SCC(N)=O | -0.87%
O=C(Cn1c(-c2cscn2)nc2ccccc21)Nc1ccc(Cl)cc1 | 16.4%
O=C1CC(c2cccc(F)c2)C2=C(CCCC2=O)N1 (configuration not stated) | -5.73%
COCCNC(=O)C(OC(=O)c1cccs1)c1ccc(F)cc1 (configuration not stated) | -3.33%
OCC1(Cc2ccccc2)CCN(Cc2cc3ccccc3o2)CC1 | 84.5% (active)
CN(C)c1ccc(/C=N/Nc2cc(N3CCOCC3)nc(N3CCOCC3)n2)cc1 | -7.95%
CC(=O)Nc1ccc(S(=O)(=O)N2CCSCC2)cc1 | 0.03%
CS(=O)(=O)N(Cc1ccccc1Cl)c1ccc(C(=O)NCc2cccnc2)cc1 | 1.77%
O=C(CSc1nc2ccccc2[nH]1)c1cccs1 | 8.11%
CCOc1cc(CNn2c(C)nnc2SCC(=O)NC(C)(C)C)ccc1OCC(=O)NC(C)(C)C | 0.56%
CN(C)CCN=c1cc(-c2ccccc2)oc2ccc(Cl)cc12 | 63% (active)
CCOC(=O)Cn1c(=O)oc2cc(S(=O)(=O)N(C)Cc3ccco3)ccc21 | 98.7% (active)
COc1cc(OC)cc(C(=O)OCC(=O)Nc2sccc2C(N)=O)c1 | 18.3%
Cc1ccccc1CC1(CO)CCCN(C(=O)c2cc(-c3ccccc3)no2)C1 (configuration not stated) | -3.77%
Nc1ccc(Cl)c(S(=O)(=O)Nc2ccccc2Cl)c1 | 1.56%
CC(=O)N1CCCc2cc(S(=O)(=O)CCC(=O)N3CCN(c4ccccc4)CC3)ccc21 | -3.41%
CCCCN(C(=O)COc1ccc(NC(C)=O)cc1)C1CCS(=O)(=O)C1 (configuration not stated) | -9.97%
Cn1c(=O)n(C)c2cc(S(=O)(=O)N3CCCc4ccccc43)ccc21 | 47.6%
CCN1CCN(c2cc3nc(C)n(Cc4ccccc4)c(=O)c3cc2NC(=O)c2ccccc2F)CC1 | 98.3% (active)
CCOC(=O)Cc1csc(NC(=O)CSc2nc(C)cc(=O)[nH]2)n1 | -12.1%

SMILES | inhibition
CCOc1ccc(NC(=O)CCC(=O)n2nc(C)cc2C)cc1 | -2.57%
O=C(NCc1ccco1)c1cccn2c(=O)c3c4c(sc3nc12)CCCC4 | -1.47%
CNS(=O)(=O)c1ccc(NC(=O)C2CC(=O)N(c3ccc(Cl)cc3)C2)cc1 (configuration not stated) | 13.6%
COc1ccc(-c2nc(CN3CCN(c4ncccn4)CC3)c(C)o2)cc1C | 30.8%
CC(=O)Nc1ccc(S(=O)(=O)N2CCN(C3CCCCCCC3)CC2)cc1 | -3.65%
Cc1c(C=O)c2ccccc2n1CC(=O)O | -9.42%
O=C(Nc1ccc2ccccc2c1)Nc1ccc2snnc2c1 | 100% (active)
c1ccc(-c2ccccc2OCCN2CCCCC2)cc1 | 8.2%
O=C1NC(c2ccc(-c3ccccc3[N+](=O)[O-])o2)C(C(=O)c2ccc(Cl)cc2)C(O)(C(F)(F)F)N1 (configuration not stated) | 57.7% (active)
CCC(CC)C(=O)N1CC(=O)Nc2ccc(Br)cc2C1c1ccccc1 (configuration not stated) | 14.8%
O=C(/C=C/c1ccco1)Nc1ccc(Oc2ccccc2)cc1 | 99.6% (active)
Cc1cccc(C)c1NC(=O)C1(C)c2cccc[n+]2CC(=O)N1Cc1cccs1 (configuration not stated) | 13.1%
O=C(NC1CC1)c1ccc(-c2ccccc2)cc1 | 6.37%
O=C(CCSc1ccccc1)N1CCN(c2ccccc2F)CC1 | -5.13%
CC(=O)Nc1cccc(-c2nc3ccccc3s2)c1C | 17.8%
O=C(NC(=S)N1CCN(Cc2ccccc2)CC1)c1ccccc1 | 14.1%
N#Cc1cccc(NC(=O)CCC2CCCC2)c1 | 5.79%
COc1cc(/C=C/C(=O)N2c3ccccc3Sc3ccc(C(F)(F)F)cc32)cc(OC)c1OC | 81.2% (active)
O=C(CSCc1ccc([N+](=O)[O-])cc1)NCCSCc1ccccc1 | 12.9%
C=CCn1cc(-c2cccc(C(F)(F)F)c2)cc(C#N)c1=O | 10.4%
O=C(c1ccccc1)N1CCN(C(=O)N2CCCCC2)CC1 | 27.4%
CN1CCN(C(=O)N2c3ccccc3CCc3ccccc32)CC1 | -0.1%
